In PubChem BioAssay (EPA / NIEHS):
The source made the active and inactive calls. Rule for the calls: active = hit-call score of the fitted dose curve at least 0.9, where 1 is the maximum; inactive = score below 0.9.

Experiments:
Conditions in all cases: mRNA level, 48 h; actives raise or lower the signal
[1] = read-out: growth arrest and DNA damage 45 (GADD45G), GADD45G (gene 10912); assay: LTEA_HepaRG_GADD45G: Life Technologies and Expression Analysis (LTEA) Assay for growth arrest and DNA damage 45 (GADD45G) using HepaRG (AID 2283499)
Outline: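 Human hepatic HepaRG line treated 48 h with chemicals (eight concentrations, half-log steps from 100 uM); transcript induction or repression of GADD45G scored by qRT-PCR versus DMSO vehicle.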

[2] = read-out: Glutamate-cysteine ligase regulatory (GCLM), GCLM (gene 2730); assay: LTEA_HepaRG_GCLM: Life Technologies and Expression Analysis (LTEA) Assay for Glutamate-cysteine ligase regulatory (GCLM) using HepaRG (AID 2283500)
Outline: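 Differentiated human HepaRG cells exposed 48 h in serum-free induction medium to 8-point half-log concentrations (top 100 uM, 0.5% DMSO), in duplicate. GCLM mRNA quantified by qRT-PCR, normalized to ACTB, GAPDH, POLR2A; bidirectional fitting versus DMSO.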

[3] = read-out: Glutathione S-transferase M3 (GSTM3), GSTM3 (gene 2947); assay: LTEA_HepaRG_GSTM3: Life Technologies and Expression Analysis (LTEA) Assay for Glutathione S-transferase M3 (GSTM3) using HepaRG (AID 2283501)
Outline: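 Changes in GSTM3 expression, an oxidative-stress marker, were scored by bidirectional curve fitting against 0.5% DMSO vehicle. Human HepaRG cultures received chemicals for 48 h in duplicate, highest concentration 100 uM with half-log dilutions.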

[4] = read-out: Heat shock 70 kDa protein 1 (HSPA1A), gene 3303; assay: LTEA_HepaRG_HSPA1A: Life Technologies and Expression Analysis (LTEA) Assay for Heat shock 70 kDa protein 1 (HSPA1A) using HepaRG (AID 2283502)
Outline: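 Differentiated human HepaRG cells in serum-free induction medium were exposed in duplicate for 48 h to eight concentrations (top 100 uM, half-log steps, 0.5% DMSO). HSPA1A mRNA was quantified by qRT-PCR, normalized to ACTB, GAPDH and POLR2A, and fitted bidirectionally against DMSO.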

[5] = read-out: 3-Hydroxy-3-Methylglutaryl-CoA Synthase 2 (HMGCS2), HMGCS2 (gene 3158); assay: LTEA_HepaRG_HMGCS2: Life Technologies and Expression Analysis (LTEA) Assay for 3-Hydroxy-3-Methylglutaryl-CoA Synthase 2 (HMGCS2) using HepaRG (AID 2283504)
Outline: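 Expression of HMGCS2 in human HepaRG liver cells is measured by qRT-PCR 48 h after dosing (highest 100 uM, half-log series, 0.5% DMSO). Values come from bidirectional concentration-response fitting with DMSO as baseline.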

[6] = read-out: HGF (gene 3082); assay: LTEA_HepaRG_HGF: Life Technologies and Expression Analysis (LTEA) Assay for Hepatocyte Growth Facto (HGF) using HepaRG (AID 2283505)
Outline: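 Gain or loss of HGF mRNA in human HepaRG liver cells after 48 h chemical exposure; eight concentrations up to 100 uM with 0.5% DMSO vehicle, quantified by TaqMan qRT-PCR.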

[7] = read-out: Insulin Like Growth Factor 1 (IGF1), IGF1 (gene 3479); assay: LTEA_HepaRG_IGF1: Life Technologies and Expression Analysis (LTEA) Assay for Insulin Like Growth Factor 1 (IGF1) using HepaRG (AID 2283506)
Outline: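 Differentiated human HepaRG cells were dosed for 48 h in serum-free induction medium with 0.5% DMSO, eight half-log concentrations up to 100 uM, in duplicate. IGF1 mRNA was quantified by qRT-PCR normalized to ACTB, GAPDH, POLR2A; bidirectional fitting versus DMSO.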

[8] = read-out: Intercellular Adhesion Molecule 1 (ICAM1), ICAM1 (gene 3383); assay: LTEA_HepaRG_ICAM1: Life Technologies and Expression Analysis (LTEA) Assay for Intercellular Adhesion Molecule 1 (ICAM1) using HepaRG (AID 2283507)
Outline: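 Gain or loss of transcript in HepaRG hepatic cells is quantified by qRT-PCR after 48 h chemical exposure (up to 100 uM, half-log steps), with DMSO as baseline.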

[9] = read-out: Insulin-like growth factor-binding protein 1 (IGFBP1), IGFBP1 (gene 3484); assay: LTEA_HepaRG_IGFBP1: Life Technologies and Expression Analysis (LTEA) Assay for Insulin-like growth factor-binding protein 1 (IGFBP1) using HepaRG (AID 2283508)
Outline: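 mRNA induction or loss was quantified by qRT-PCR after 48 h chemical exposure of human HepaRG cells, with 0.5% DMSO as vehicle and baseline. Concentration-response over eight points up to 100 uM.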

[10] = read-out: Interleukin 6 (IL6), IL6 (gene 3569); assay: LTEA_HepaRG_IL6: Life Technologies and Expression Analysis (LTEA) Assay for Interleukin 6 (IL6) using HepaRG (AID 2283509)
Outline: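 Differentiated human HepaRG cells, plated 48 h then switched to serum-free induction medium, were exposed in duplicate for 48 h to eight half-log concentrations up to 100 uM in 0.5% DMSO. IL6 mRNA measured by qRT-PCR, normalized to ACTB/GAPDH/POLR2A.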

[11] = read-out: Interleukin 6 Receptor (IL6R), IL6R (gene 3570); assay: LTEA_HepaRG_IL6R: Life Technologies and Expression Analysis (LTEA) Assay for Interleukin 6 Receptor (IL6R) using HepaRG (AID 2283510)
Outline: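 Differentiated human HepaRG cells, plated 48 h then switched to serum-free induction medium, were dosed in duplicate for 48 h at eight half-log concentrations up to 100 uM in 0.5% DMSO. IL6R mRNA quantified by qRT-PCR, normalized to ACTB/GAPDH/POLR2A; bidirectional fit versus DMSO.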

[12] = read-out: Potassium channel subfamily K member 1 (KCNK1), KCNK1 (gene 3775); assay: LTEA_HepaRG_KCNK1: Life Technologies and Expression Analysis (LTEA) Assay for Potassium channel subfamily K member 1 (KCNK1) using HepaRG (AID 2283511)
Outline: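 Differentiated human HepaRG cells in serum-free induction medium were exposed in duplicate for 48 h to 8 half-log concentrations up to 100 uM in 0.5% DMSO. KCNK1 mRNA was measured by TaqMan qRT-PCR, normalized to ACTB, GAPDH and POLR2A, and fitted bidirectionally versus DMSO.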

[13] = read-out: Keratin 19 (KRT19), KRT19 (gene 3880); assay: LTEA_HepaRG_KRT19: Life Technologies and Expression Analysis (LTEA) Assay for Keratin 19 (KRT19) using HepaRG (AID 2283512)
Outline: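 Gene-expression endpoint in the human liver line HepaRG after 48 h exposure to up to 100 uM test chemical with 0.5% DMSO vehicle; KRT19 mRNA by qRT-PCR, analyzed bidirectionally versus DMSO.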

[14] = read-out: JUN Transcription Factor, JUN (gene 3725); assay: LTEA_HepaRG_JUN: Life Technologies and Expression Analysis (LTEA) Assay for JUN Transcription Factor using HepaRG (AID 2283513)
Outline: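 Differentiated HepaRG cells were exposed to chemicals for 48 h in serum-free induction medium, 8 concentrations from 100 uM in half-log steps, 0.5% DMSO vehicle, in duplicate. JUN mRNA was quantified by TaqMan qRT-PCR, normalized to ACTB, GAPDH, POLR2A.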

[15] = read-out: Lipase C (LIPC), LIPC (gene 3990); assay: LTEA_HepaRG_LIPC: Life Technologies and Expression Analysis (LTEA) Assay for Lipase C (LIPC) using HepaRG (AID 2283514)
Outline: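 Differentiated human HepaRG cells in serum-free induction medium were exposed in duplicate for 48 h to eight concentrations (top 100 uM, half-log steps, 0.5% DMSO). LIPC mRNA was quantified by TaqMan qRT-PCR, normalized to ACTB, GAPDH and POLR2A, with bidirectional fitting versus DMSO.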

[16] = read-out: Lipoprotein lipase (LPL), LPL (gene 4023); assay: LTEA_HepaRG_LPL: Life Technologies and Expression Analysis (LTEA) Assay for Lipoprotein lipase (LPL) using HepaRG (AID 2283515)
Outline: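 Differentiated human HepaRG cells in serum-free induction medium were exposed in duplicate for 48 h to eight half-log concentrations (top 100 uM) in 0.5% DMSO. LPL mRNA was quantified by TaqMan qRT-PCR, normalized to ACTB, GAPDH and POLR2A.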

[17] = read-out: MicroRNA 122 (MIR122), gene 406906; assay: LTEA_HepaRG_MIR122: Life Technologies and Expression Analysis (LTEA) Assay for MicroRNA 122 (MIR122) using HepaRG (AID 2283516); note: the transcript read is the microRNA miR-122
Outline: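 Differentiated human HepaRG cells were exposed 48 h in serum-free induction medium to eight half-log concentrations (top 100 uM, 0.5% DMSO). Transcript level was measured by TaqMan qRT-PCR, normalized to ACTB, GAPDH and POLR2A, and fitted bidirectionally versus DMSO.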

[18] = read-out: matrix metalloproteinase-10 (MMP10), MMP10 (gene 4319); assay: LTEA_HepaRG_MMP10: Life Technologies and Expression Analysis (LTEA) Assay for matrix metalloproteinase-10 (MMP10) using HepaRG (AID 2283517)
Outline: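 HepaRG, collagen I, ~100,000 cells/well; serum-free induction medium; 48 h exposure, duplicate, 8-pt half-log to 100 uM, 0.5% DMSO. Readout: TaqMan qRT-PCR, normalized to ACTB/GAPDH/POLR2A; bidirectional fit vs DMSO.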

[19] = read-out: MYC, MYC (gene 4609); assay: LTEA_HepaRG_MYC: Life Technologies and Expression Analysis (LTEA) Assay for MYC using HepaRG (AID 2283518)
Outline: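 Cells are thawed, plated and cultured 48 h, then treated for 48 h with test chemicals (eight half-log concentrations from 100 uM, 0.5% DMSO vehicle). RNA is isolated and MYC expression quantified by qRT-PCR against three housekeeping genes.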

Measured: AC50

COCCOC[C@H](CC1(C(=O)NC2CCC(C(=O)O)CC2)CCCC1)C(=O)Oc1ccc2c(c1)CCC2 (stereo partly specified)
inactive: all assays above

CCCCN(CCCC)CCCC
inactive: all assays above

CCCCC(CC)COC(=O)CC(C(=O)OCC(CC)CCCC)S(=O)(=O)O (stereo unspecified)
active: [1] 87 µM | [2] 79.7 µM | [4] 38.1 µM | [5] 79.6 µM | [9] 90.7 µM | [10] 91.4 µM | [14] 77.6 µM | [16] 82.1 µM | [19] 85 µM
inactive: all other assays above

Cc1nc(-c2ccc3c(c2)CCN(CCC2CCC(NC(=O)/C=C/c4ccc(F)cc4)CC2)CC3)no1 (stereo unspecified)
inactive: all assays above
